Only some compounds are listed: those with a hit (about 19% of all), similar ones and a draw of the others.
IL-1B inflam inh: blocks inflammasome-driven IL-1 beta release | THP-1 LPS/ATP IL-1B secretion, AlphaLISA, 16 h; active compounds read low | activity change, % at 57.5 µM | 360,000 compounds, 4.7% hits | AID 743279; in the data active = activity change below about -50%; inconclusive = mostly about -30% to -49%
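THP-1 cells pretreated 1 hr with compounds (up to 57.5 uM final), then stimulated with LPS (250 ng/mL final) plus ATP (1.25 mM final); secreted IL-1B measured by AlphaLISA after 16 hr, decreased signal indicating inhibition.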
HT1080NT lethal: kills 2HG-producing HT-1080-NT fibrosarcoma cells | Potency, µM (highest dose often 46.1 µM), for inactives: at the highest dose activity, negative = less viability, most hits filed as cytotoxic | 360,000 compounds, 1.6% hits | HT-1080-NT fibrosarcoma viability, CellTiter-Glo ATP luminescence, 48 h;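 note: NT is the 2HG producing partner of a matched IDH1 knockdown line; potency is the fitted concentration of half-maximal effect; 0% = DMSO-treated cells and -100% = media-only wells without cells; nearly all actives have a fitted effect of over 55% in size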
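A 48-hour cytotoxicity screen used HT-1080-NT cells plated 2 hours before compound delivery. ATP-based CellTiter-Glo luminescence measured viability, normalized to DMSO and no-cell controls.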
HT1080 IDH1KD tx: HT-1080 IDH1 knockdown cell toxicity (counter line). HT-1080 IDH1 knockdown viability, ATP luminescence, 48 h. Potency, µM (titrated, usually from 46.1 µM), for the others: at the highest dose activity, negative = toxicity, most hits filed as cytotoxic. 360,000 compounds, 2% hits. AID 686971;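 note: potency is the fitted concentration of half-maximal effect; 0% = DMSO wells and -100% = cell-free medium wells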
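CellTiter-Glo luminescence after 48 h compound exposure at 37 degrees C of IDH1-knockdown HT-1080 cells in 5% FBS RPMI. %Activity scaled between DMSO wells and cell-free media wells, with curves fitted and assigned curve classes.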
TDP1 cell CPT: growth inhibition of DT40 Tdp1-/-;hTDP1 cells with camptothecin (screen for TDP1 inhibitors); chicken DT40 Tdp1-/-;hTDP1 cells + 20 nM CPT, ATP luminescence, 48 h; Potency, µM (highest dose often 46.2 µM), for the others: at the top dose activity change, negative = growth inhibition, most hits filed as inhibitors; 420,000 compounds, 12% hits; note: potency is the fitted concentration of half-maximal effect; nearly all actives have a fitted effect of over 55% in size
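Chicken DT40 Tdp1-/- cells stably complemented with human TDP1 were seeded at 400 cells/well in medium containing 20 nM camptothecin, exposed to pin-transferred compounds, and grown at 37 °C for at least 48 hr. Viability was read as ATP luminescence.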
TDP1 cell noCPT: qHTS for Inhibitors of human tyrosyl-DNA phosphodiesterase 1 (TDP1): qHTS in cells in absence of CPT; DT40 Tdp1-/- hTDP1 cells, no CPT, ATP luminescence, 48 h; Potency, µM (highest dose often 46.2 µM), inactives show at the top dose activity change, negative = growth inhibition, actives largely listed as inhibitors; 420,000 compounds, 15% hits; note: potency is the fitted concentration of half-maximal effect; nearly all actives have a fitted effect of over 55% in size
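Readout: luminescence from CellTiter-Glo after 30 min in the dark at RT. Cells: DT40 Tdp1-/- with stable hTDP1, 400/well. Exposure: compounds alone, ≥48 hr, 37 °C.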
Starred values were filed as active, the others as inactive; u = inconclusive; x = no result given; ! = a repeat was not active; [ ] = dose if it differs, or a comment. Unless noted, calls come from the whole dose curve; as a rule, active = well fitted curve in the direction sought with a large enough effect; inconclusive = small, poorly fitted or top-dose-only effect, or another doubt; inactive = no such curve, though single readings can be large; an effect the other way counts as inactive or inconclusive. Unless noted, % is set by controls: 0 for no effect and ±100 for the full control effect.

SMILES	IL-1B inflam inh	HT1080NT lethal	HT1080 IDH1KD tx	TDP1 cell CPT	TDP1 cell noCPT
Cc1cccc(/C(N)=N/OC(=O)c2ccncc2)c1	30	3%	9%	0%	9%
Cc1ccc(C)c(NC(=O)COC(=O)c2cc3ccccc3oc2=O)c1	9	0%	6%	7%	9%
CN[C@H]1CCc2cc(OC)c(OC)c(OC)c2-c2ccc(N(C)CC(OC)OC)c(=O)cc21	48	4.1µM*	u	7.3µM*	6.5µM*
N#CC(c1ccccn1)c1ncc(C(F)(F)F)cc1Cl (centres undefined)	-11	9%	4%	8%	-6%
Cc1ccc(S(=O)(=O)NCCc2ccncc2)cc1	-3	4%	0%	u	1%
Cc1ccccc1OCCn1cc(C=O)c2ccccc21	-53*	-29%	u	u	-37%
C=CC[C@@H](CC(=O)N(CCO)Cc1ccccc1)C(=O)N[C@@H](COC(=O)[C@@H](CC=C)Cc1ccc(F)cc1)Cc1c[nH]c2ccccc12	-52*	u	u	u	16µM*
Cc1cc(C)c2nc(C(F)(F)F)c(C#N)c(N)c2c1	35	11%	5%	u	u
O=C(Nc1nc2c(s1)CCCC2)c1nn(Cc2ccccc2)c(=O)c2ccccc12	3	2%	4%	u	23µM*
COc1cc(F)ccc1-c1csc(C(C)(NC(C)=O)c2ccccc2)n1 (centres undefined)	-6	-3%	28%	12µM*	5.2µM*
Cc1ccc(C2NC(=O)CCC2[N+](=O)[O-])cc1 (centres undefined)	-12	21%	0%	18µM*	u
CNC(=O)Nc1ccccc1C(=O)Nc1ccccc1	-6	11%	3%	-17%	-35%
COc1cccc(Nc2ncc3nc(CCc4ccccc4)c(=O)n(CCC#N)c3n2)c1	x	x	x	4%	-13%
O=[N+]([O-])c1ccc(NS(=O)(=O)c2ccc(Cl)c(Cl)c2)cc1	-27	16µM*	18µM*	9.2µM*	10µM*
COc1ccc(N2CCN(C(=O)c3ccc(CS(=O)c4cccc(C)c4)o3)CC2)cc1 (centres undefined)	-1	u	u	18µM*	16µM*
CN(C(=O)c1cccc(NC(=O)Cc2cccc(NC(=O)C3CCN(C(=O)C4CCCCC4)CC3)c2)c1)C1CC1	29	-4%	-2%	-12%	-12%
Cc1cc(-n2c(C)cc(C(=O)CSc3nncn3C(C)C)c2C)no1	1	12%	-3%	u	u
[O-][n+]1c2ccccc2c2n1CCN=C2c1ccc(Cl)cc1	15	-3%	-3%	-12%	-22%
NC1(C#Cc2ccc3c(=O)c4ccccc4sc3c2)CCCCC1	-28	-1%	-4%	26µM*	u
CC1CCCC(C)N1C(=O)COC(=O)c1n[nH]c(=O)c2ccccc12 (centres undefined)	24	3%	3%	11%	-5%
NCC1O[C@H](O[C@@H]2C(O)[C@H](O[C@H]3OC(CO)C(O)C(N)C3O)[C@@H](N)C[C@H]2N)[C@@H](N)CC1O (some centres undefined)	x	x	x	-11%	-7%
COC(C(=O)Nc1ccnn1C1CCN(Cc2cnn(C(C)C)c2)CC1)c1ccccc1 (centres undefined)	-4	22%	4%	-17%	22%
Cc1ccc(S(=O)(=O)N2C[C@H]3N(C(=O)OC(C)C)N(C(=O)OC(C)C)C[C@H](OC(=O)NCc4ccco4)[C@@]3(O)C2)cc1	-2	1%	0%	u	23µM*
COc1ccc(Cn2c(C(=O)O)c(CNC3CCCCCC3)c3ccc(OC)cc32)cc1	x	x	x	16µM*	u
CCOC(=O)Nc1ccc2c(CN3CCN(S(=O)(=O)c4ccccc4)CC3)cc(=O)oc2c1	-13	0%	-2%	13µM*	u
SMILES	IL-1B inflam inh	HT1080NT lethal	HT1080 IDH1KD tx	TDP1 cell CPT	TDP1 cell noCPT
COC(=O)C1=C(C(=O)OC)[N+]2=C3N(C(=O)NC2(C)C)[C@H](CO)C[C@@]32c3ccccc3N(Cc3ccccc3)[C@@H]12	-25	-5%	-1%	1%	u
CN(c1ccccc1)S(=O)(=O)c1cccc(C(=O)NCC(=O)Nc2ccc(F)c(F)c2F)c1	-22	-4%	-5%	u	16µM*
COCc1c(C(=O)Nc2nnc(C3CC3)s2)oc2ccccc12	9	-1%	0%	u	12µM*
CC(=O)c1ccc(NC(=O)CN2C(=O)NC(C)(C3CCCCC3)C2=O)cc1 (centres undefined)	0	-2%	-2%	-6%	9%
CC1(C)SC(=S)N(/N=C/c2ccccc2)C1N(O)C(=O)Nc1ccc([N+](=O)[O-])cc1 (centres undefined)	u	u	u	16µM*	18µM*
Cc1ccc(/C(=C\CN2CCCC2)c2ccccn2)cc1	-29	16%	10%	u	u
CCc1nc2ccccc2n1CCCCOc1ccc(Cl)cc1	x	x	x	21µM*	u
CC1CCCC(C)N1C(=O)c1ccc(CS(=O)(=O)c2ccccc2)cc1 (centres undefined)	24	2%	1%	u	15µM*
Cn1c(=O)c2c(nc(NCc3cccnc3)n2Cc2ccc(Cl)cc2)n(C)c1=O	u	u	u	u	5.8µM*
O=C(NCC1CC1)C1Cc2c(-c3ccccc3Oc3ccccc3)ccnc2O1 (centres undefined)	-8	18%	7%	u	-44%
Cc1ccc(Nc2nc(Nc3ccc(Cl)cc3)nc(N3CCOCC3)n2)cc1	x	x	x	11µM*	18µM*
CC(CCc1ccc(O)cc1)NCCC(c1ccccc1)c1ccccc1 (centres undefined)	-30	21µM*	21µM*	u	5.2µM*
O=S(=O)(NC1c2cccc3cccc(c23)C1N1CCN(CCO)CC1)c1ccccc1 (centres undefined)	-8	-29%	u	u	15µM*
COc1cc(NS(=O)(=O)c2ccc3[nH]c4c(c3c2)CCCCCC4)cc(OC)c1	x	x	x	u	12µM*
O=C(COc1ccccc1F)Nc1ccc2nc(SCC(=O)N3CCOCC3)sc2c1	x	x	x	18µM*	12µM*
CC(C)c1ccc(-c2nn(-c3ccccc3)cc2C2C(C#N)=C(N)OC3=C2C(=O)CC(C)(C)C3)cc1 (centres undefined)	-29	u	u	u	18µM*
O=C(Nc1ccc2c(c1)OCO2)N1CCN(c2ncc(C(F)(F)F)cc2Cl)CC1	-61*	-25%	-18%	21µM*	12µM*
COc1ccc(C(=O)NCC(c2cccs2)N2CCOCC2)cc1OC (centres undefined)	18	14%	11%	6%	19%
COc1cccc(CN=c2c([N+](=O)[O-])nn(-c3ccccc3C)n2O)c1	9	-3%	-2%	23µM*	u

Source: PubChem
